ELG1 repair inh = inhibitors of ELG1-dependent DNA repair in HEK293T cells; AID 504467; 330,000 compounds, 2.3% hits; HEK293T ELG1-luciferase reporter, luminescence, 16 h; DNA damage induced by 5-fluorouridine; Potency, µM (titrated, usually from 46.1 µM), without a hit: at the highest dose activity change, negative = inhibition, hits mostly inhibitors; note: potency is the fitted concentration of half-maximal effect; nearly all actives have a fitted effect of over 55% in size
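Quantitative HTS, concentration-response format. 2,000 cells/well co-treated with 5-fluorouridine and compound, 16 hr in 5% CO2 at 37 °C; ONE-Glo luminescence read after 30 min.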
FBPA coupling cs = coupling enzyme interference in Giardia aldolase counter-screen. coupling enzyme system counterscreen, AmpLite Red fluorescence. activity change, negative = inhibition, % at 58.2 µM, hits read low. 290,000 compounds, 0.67% hits. AID 2472; in the data active = activity change below about -30%
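Fluorescence at 525 nm excitation and 598 nm emission measured inhibition of the coupled detection system without aldolase. Compounds (at 57.5 uM final) were preincubated 10 min at room temperature with coupling enzyme reagent before a 20 min substrate/AmpLite Red step.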
TSHR antagonist = human thyrotropin receptor antagonism; P16473; TSHR-expressing cells, TSH-stimulated cAMP HTRF, 2 h; active compounds read low; activity change, negative = inhibition, % at 11.5 µM; 330,000 compounds, 0.2% hits;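 active = activity change below a set negative limit, meaning inhibition stronger than a set level, cut at about -70% in these data; inconclusive = activity change between two set negative limits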
Target sequence (P16473 whole entry, looked up): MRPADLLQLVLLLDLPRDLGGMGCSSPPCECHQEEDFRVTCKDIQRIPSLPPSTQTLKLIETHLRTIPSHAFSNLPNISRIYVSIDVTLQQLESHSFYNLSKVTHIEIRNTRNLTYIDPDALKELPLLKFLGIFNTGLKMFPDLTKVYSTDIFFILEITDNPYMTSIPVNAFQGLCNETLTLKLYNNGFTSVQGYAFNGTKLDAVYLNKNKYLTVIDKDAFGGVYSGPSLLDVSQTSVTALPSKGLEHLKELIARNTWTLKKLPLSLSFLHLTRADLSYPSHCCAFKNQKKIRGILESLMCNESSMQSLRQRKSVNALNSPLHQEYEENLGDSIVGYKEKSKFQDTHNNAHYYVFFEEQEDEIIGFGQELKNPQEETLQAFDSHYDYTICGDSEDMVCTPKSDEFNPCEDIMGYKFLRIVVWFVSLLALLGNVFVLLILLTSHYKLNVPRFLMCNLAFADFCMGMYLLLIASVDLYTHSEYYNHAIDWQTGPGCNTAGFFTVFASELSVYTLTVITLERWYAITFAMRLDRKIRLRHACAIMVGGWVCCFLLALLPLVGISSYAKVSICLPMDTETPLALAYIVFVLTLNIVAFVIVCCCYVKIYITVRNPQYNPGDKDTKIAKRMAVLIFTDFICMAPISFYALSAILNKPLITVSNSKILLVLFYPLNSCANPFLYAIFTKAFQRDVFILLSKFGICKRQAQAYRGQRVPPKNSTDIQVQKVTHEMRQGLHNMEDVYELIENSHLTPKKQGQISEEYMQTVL
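Read-out is FRET at 665 nm (cryptate excitation 337 nm) from a cryptate-tagged anti-cAMP antibody, competed by cell cAMP against cAMP-d2. Compounds are tested on freshly harvested TSHR cells challenged with 4nM TSH (EC80) for 2 hours at 37 deg C.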
VP16 counter = Gal4-VP16 reporter inhibition counter-screen; Drosophila S2 Gal4-VP16 UAS-luciferase, luminescence, 20 h; 310,000 compounds, 3.5% hits; Potency, µM (series often up to 53.6 µM), for inactives: at the highest dose activity, negative = inhibition, actives largely listed as inhibitors;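 note: Gal4-VP16 expression switched on by copper sulfate through the metallothionein promoter; potency is the fitted concentration of half-maximal effect; nearly all actives have a fitted effect of over 50% in size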
RORg inh = inhibitors of mouse ROR gamma transcriptional activity; 310,000 compounds, 5.4% hits; P51450; AID 2551; Drosophila S2 Gal4-RORgamma UAS-luciferase reporter, 20 h; Potency, µM (titrated, usually from 53.6 µM), for the others: top-dose activity change, negative = inhibition, hits mostly inhibitors; note: potency is the fitted concentration of half-maximal effect; nearly all actives have a fitted effect of over 60% in size
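Using a luciferase readout, inhibitors were identified by reduced reporter activity in Drosophila cells coexpressing a copper-inducible Gal4–ROR gamma fusion and UAS-driven Photinus luciferase, incubated 20 hr after 700 uM copper sulfate.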
* = called active by the depositor; ? = inconclusive; nt = no result shown; [ ] = dose if it differs, or a comment. This is a sample that favours compounds with a hit; in the whole collection about 8% have one here. Unless noted, calls come from the whole dose curve; as a rule, active = well fitted curve in the direction sought with a large enough effect; inconclusive = small, poorly fitted or top-dose-only effect, or another doubt; inactive = no such curve, though single readings can be large; an effect the other way counts as inactive or inconclusive. % is set by controls: 0 for no effect and ±100 for the full control effect.

SMILES	ELG1 repair inh	FBPA coupling cs	TSHR antagonist	VP16 counter	RORg inh
CCOC(=O)c1cc(C(=O)NC(C)c2ccccc2)c(C)[nH]c1=O (stereo not given)	-17.8%	4.0	-13.0	-8.6%	0.4%
CC(=O)Nc1cccc(Nc2nc(-c3ccccc3F)nc3ccccc23)c1	14.6µM*	2.4	-11.1	-5.6%	7.0%
NC(=O)c1ccc(NC(=O)C2CCCC2)cc1	?	1.1	-8.4	11.0%	-6.0%[1.91 µM]
CCOc1ccc(N(CC(=O)Nc2cccc(OC)c2)S(=O)(=O)c2c(C)noc2C)cc1	?	-6.0	-16.6	?	?
c1cnc2ccc3ncccc3c2c1	?	-9.5	-6.5	1.1%	-8.6%
Cc1cccc(NC(=O)c2nc[nH]c2C(=O)N[C@@H](C)C(=O)OC(C)(C)C)c1	-8.3%	-6.8	-17.4	7.08µM*	3.16µM*
COc1cc(S(=O)(=O)NCc2ccncc2)ccc1Br	?	-0.5	-9.8	7.08µM*	27.5%
CCCC(=O)Nc1ccc(Cl)c(NC(=S)NC(=O)C(C)C)c1	?	3.0	5.9	-9.1%	-42.7%
CCN1CCN(c2ccc(NC(=O)c3cc(OC)c(OC)c(OC)c3)cc2)CC1	19.6%	3.5	-1.5	8.1%	20.2%
O=C(Nc1cccc(Cl)c1N1CCOCC1)c1ccc(Br)o1	?	nt	-11.7	-4.1%	-15.9%
Cc1ccc(-c2cc(-c3n[nH]c(=S)n3C)c3ccccc3n2)cc1	?	-0.6	-10.3	-14.4%	1.26µM*
Cc1ccc(Cn2c(C(=O)NCCCN3CCOCC3)cc3sccc32)cc1	6.5%	0.4	-2.3	-11.5%	-12.1%
COC(=O)c1ccc(/C=C2/SC(=S)N(CCCC(=O)Nc3ccccn3)C2=O)cc1	?	1.7	-2.4	1.78µM*	1.12µM*
O=C(NC1CC1)c1cccc(NC(=O)c2cnn(-c3ccccc3)n2)c1	11.6µM*	nt	nt	nt	nt
COc1cccc(CNC(=O)COC(=O)c2c(C)nn(-c3ccccc3)c2Cl)c1	23.1µM*	nt	-15.0	nt	nt
COc1ccc(CNc2ncncc2-c2cccc(C#N)c2)c(OC)c1	nt	2.5	nt	5.8%	?
O=C(c1cnccn1)N1CCC2(CCCN(c3cccc(-c4ccccc4)c3)C2)CC1	nt	1.4	nt	-4.0%	?
Cc1ccc(C(=O)NNC(=O)CSc2nnc3c(n2)[nH]c2ccc(C)cc23)cc1	26.5%	8.1	3.8	0.0%	24.7%
Cc1ccccc1Cn1c(C)nc2ccccc21	16.6%	-1.5	-20.6	3.55µM*	?
CCCCCn1c(N)c(-c2nc3ccccc3s2)c2c([N+](=O)[O-])nn(CC)c(=O)c21	2.59µM*	2.2	-2.1	-1.5%	-5.7%
O=C(O)Cn1ncc2c1-c1ccoc1CC2	7.9%	-37.5*	22.4	-0.5%	?
COCCN(C(=O)c1cccc(-n2cnnn2)c1)c1c(N)n(CC(C)C)c(=O)[nH]c1=O	11.0%	nt	-3.6	nt	nt
CCOC(=O)c1c(-c2ccsc2)csc1N	5.9%	-33.7*	8.1	1.4%	?
CC1=NN(C(=O)Cc2ccccc2)C(O)(c2cccnc2)C1 (stereo not given)	14.9%	0.8	7.0	7.94µM*	6.31µM*
CCOc1ccc(C(=O)NNC(=O)CCNC(=O)c2ccco2)cc1OC	17.2%	nt	5.1	nt	nt
CCOc1ccc(-c2n[nH]c(=S)c3ccccc23)cc1	-1.5%	2.3	5.0	10µM*	7.08µM*
COc1cccc(-c2nnc3n2N=C(c2c(OC)cccc2OC)CS3)c1OC	nt	3.7	nt	-0.4%	3.7%
O=C(c1cccc(F)c1)N1CCC2(CC1)CN(c1ccccn1)C2	nt	1.4	nt	7.0%	2.6%
Cn1cc(C(N)=O)c2ccccc21	-15.1%	1.4	13.8	-0.6%	-13.0%
O=C1CS/C(=N/N=C/c2ccccc2OS(=O)(=O)c2ccccc2)N1	2.7%	13.4	11.3	12.6µM*	?

Screening data (PubChem)
